Data: PMC5540273 (PLoS ONE, 2017)

What was measured:
Settings in all cases: concentration: 1 μM,replicates: in singlicate; n = 1
[1] = test system: TESK1
[2] = test system: TGFBR1
[3] = test system: TGFBR2
[4] = test system: TIE1
[5] = test system: T1, TIE2
T1 construct: gene TEK

[6] = test system: TLK1
[7] = test system: TLK2
[8] = test system: TNIK
[9] = test system: TNK1
[10] = test system: TNK2
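Also: KINOMEscan kinase panel screen.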

| Structure (SMILES) | %Inh [1] [%] | %Inh [2] [%] | %Inh [3] [%] | %Inh [4] [%] | %Inh [5] [%] | %Inh [6] [%] | %Inh [7] [%] | %Inh [8] [%] | %Inh [9] [%] | %Inh [10] [%] |
| --- | --- | --- | --- | --- | --- | --- | --- | --- | --- | --- |
| CN(c1ccc2c(c1)nc(NCc1ccc(F)cc1)n2C)c1ccnc(Nc2ccc(CS(C)(=O)=O)cc2)n1.Cl [GW813244] | 4 | 0 | 2 | 92.2 | 37 | 15 | 10 | 22 | 43 | 0 |
| O=C(Nc1ccccc1)c1cccc(Oc2ccc3nccn3n2)c1 | 0 | 0 | 0 | 94.1 | 0 | 100 | 0 | 0 | 33 | 0 |
| C[C@@H]1CNc2c(sc3ccc4nc(-c5ccc(O)cc5)ccc4c23)C(=O)N1 | 8 | 1 | 60 | 0 | 25 | 24 | 0 | 42 | 14 | 0 |
| Cl.Nc1n[nH]c2cc(-c3ccccn3)ccc12 [GSK2189892] | 22 | 0 | 0 | 0 | 0 | 0 | 0 | 5 | 0 | 15 |
| COC(=O)c1cccc(NC(=O)NC2CCN(c3ccnc(NCc4ccc(F)cc4)n3)CC2)c1 [GSK1379860] | 16 | 25 | 0 | 0 | 0 | 0 | 0 | 0 | 0 | 15 |
| C[C@@H](Oc1cc(-n2cnc3cc(-c4ccncc4)ccc32)sc1C(N)=O)c1ccccc1Cl [GSK479719] | 0 | 1 | 0 | 84 | 27 | 0 | 0 | 11 | 20 | 37 |
| CCCC(=O)Nc1n[nH]c2ncccc12 [SB-601436] | 5 | 0 | 0 | 0 | 0 | 0 | 0 | 0 | 0 | 0 |
| O=c1[nH]cc(-c2ccc(O)cc2)c2sc(-c3ccncc3)cc12 [GSK1033723] | 0 | 0 | 0 | 0 | 89 | 6 | 0 | 4 | 0 | 5 |
| CS(=O)c1ccc(-c2coc3ccc(-c4n[nH]c(=O)o4)cc23)cc1 (stereo not shown) | 0 | 24 | 18 | 0 | 10 | 35 | 0 | 0 | 0 | 0 |
| CC(=O)c1c(-c2ccncc2)[nH]c(-c2ccncc2)c1C [GW493036] | 25 | 23 | 25 | 0 | 1 | 0 | 0 | 0 | 0 | 19 |
| CN(c1ccccc1CNc1nc(Nc2ccc3c(c2)CC(=O)N3)ncc1C(F)(F)F)S(C)(=O)=O | 0 | 0 | 16 | 90.6 | 49 | 0 | 0 | 1 | 83 | 53 |
| Cn1ccc2ncnc(Oc3ccc(NC(=O)Nc4cncc(C(F)(F)F)c4)c(Cl)c3)c21 | 0 | 0 | 0 | 80 | 92.8 | 5 | 0 | 0 | 0 | 0 |
| COc1ccc(Nc2nccc(N3CCC(NC(=O)c4cccc(C#N)c4)C3)n2)cc1 (stereo not shown) [GSK1379730] | 46 | 0 | 0 | 16 | 5 | 0 | 0 | 0 | 0 | 11 |
| COc1cccc(C2=C(Nc3cccc(Cl)c3)C(=O)NC2=O)c1 [SB-341556] | 17 | 12 | 0 | 4 | 0 | 38 | 29 | 0 | 32 | 15 |
| COc1cc2nccc(Nc3ccc(Oc4ccccc4)cc3)c2cc1OC.Cl [GI261656] | 5 | 2 | 0 | 0 | 0 | 0 | 0 | 0 | 92.8 | 47 |
| O=C(NCC1CC1)c1ccc(-c2cc(C(=O)NC3CC3)ccc2F)cc1 [GW810445] | 0 | 27 | 0 | 0 | 0 | 0 | 0 | 0 | 30 | 0 |
| COc1cccc(OC)c1C(=O)Nc1cccc(-c2nn3ccccc3c2-c2ccnc(Nc3cccc(F)c3)n2)c1 [GSK361065] | 1 | 0 | 17 | 19 | 12 | 19 | 0 | 6 | 31 | 29 |
| CS(=O)(=O)Nc1ccc(-c2ccnc3[nH]ccc23)cc1 [GSK993273] | 4 | 0 | 0 | 28 | 3 | 63 | 63 | 32 | 0 | 14 |
| Cn1ccc2ncnc(Oc3ccc(NC(=O)Nc4ccnc(C(F)(F)F)c4)c(Cl)c3)c21 | 0 | 0 | 53 | 76 | 11 | 6 | 0 | 0 | 0 | 0 |

| Structure (SMILES) | %Inh [1] [%] | %Inh [2] [%] | %Inh [3] [%] | %Inh [4] [%] | %Inh [5] [%] | %Inh [6] [%] | %Inh [7] [%] | %Inh [8] [%] | %Inh [9] [%] | %Inh [10] [%] |
| --- | --- | --- | --- | --- | --- | --- | --- | --- | --- | --- |
| CC(C)S(=O)(=O)N1CCN(Cc2ccc3c(c2)nc(NC(=O)c2ccsc2)n3C[C@H](O)c2ccccc2)CC1 [GW635815] | 37 | 0 | 0 | 28 | 0 | 0 | 0 | 65 | 79 | 19 |
| FC(F)(F)c1cc(Br)cc(Nc2nccc(-c3cnn4ncccc34)n2)c1 [GW810578] | 11 | 27 | 99.3 | 18 | 0 | 0 | 14 | 0 | 36 | 0 |
| NC(=O)Nc1sc(-c2ccc(F)cc2)cc1C(N)=O [GW789449] | 24 | 27 | 0 | 0 | 12 | 4 | 0 | 33 | 32 | 26 |
| Cc1ccn2nc(-c3ccc(F)cc3)c(-c3ccncc3)c2c1.Cl [GW457859] | 34 | 12 | 0 | 0 | 0 | 6 | 0 | 58 | 0 | 0 |
| Cc1ccc(CC(=O)N2CCc3cc(-c4cn(C)c5ncnc(N)c45)ccc32)cc1 [GSK2634758] | 36 | 0 | 0 | 89 | 48 | 0 | 0 | 1 | 0 | 42 |
| O=C1NCCc2[nH]c(-c3ccncc3)cc21 | 6 | 33 | 44 | 0 | 5 | 31 | 8 | 35 | 15 | 0 |
| Cn1ccc2ncnc(Oc3ccc(NC(=O)Nc4cnn(C(C)(C)C)c4)c(Cl)c3)c21 | 0 | 13 | 5 | 78 | 73 | 17 | 0 | 72 | 0 | 0 |
| Cc1nnc(-c2ccc3occ(-c4ccc(S(C)=O)cc4)c3n2)o1 (stereo not shown) | 0 | 0 | 0 | 0 | 0 | 3 | 0 | 1 | 0 | 0 |
| Cl.Cl.NC[C@H](CC1CCCCC1)NC(=O)c1ccc(-c2ccnc3[nH]ccc23)s1 [GSK1581428] | 0 | 0 | 0 | 100 | 0 | 1 | 4 | 12 | 0 | 0 |
| CN1CCN(CCNc2nc3cc(Oc4ccc(NC(=O)Nc5cc(C(F)(F)F)ccc5F)cc4)ccc3[nH]2)CC1.Cl.Cl [GW768504] | 0 | 6 | 4 | 89 | 60 | 0 | 2 | 0 | 30 | 0 |
| COc1cc(Nc2nccc(N3CCC(NC(=O)c4cccc(C#N)c4)C3)n2)cc(OC)c1OC (stereo not shown) [GSK1379751] | 19 | 4 | 0 | 32 | 0 | 4 | 0 | 0 | 98.9 | 10 |
| Cl.c1ccc(Oc2ccc(Nc3ccnc4cc(-c5ccc(CN6CCNCC6)o5)ccc34)cc2)nc1 [GW567142] | 0 | 21 | 0 | 0 | 0 | 9 | 1 | 0 | 61 | 38 |
| COc1cccc(CNC(=O)NC2CCN(c3ccnc(Nc4cc(OC)c(OC)c(OC)c4)n3)C2)c1 (stereo not shown) [GSK1379765] | 40 | 24 | 0 | 100 | 0 | 0 | 0 | 0 | 0 | 8 |
| C[C@@H](Oc1cc(-n2cnc3ccc(-c4ccncc4)cc32)sc1C(N)=O)c1ccccc1Cl [GSK483724] | 37 | 0 | 0 | 41 | 0 | 0 | 0 | 9 | 0 | 25 |
| Cc1ccc2c(-c3ccnc(Nc4ccc(C(F)(F)F)cc4)n3)cnn2n1 [GW819776] | 0 | 21 | 60 | 0 | 6 | 18 | 17 | 9 | 13 | 0 |
| O=C(Nc1ccc(Oc2ccc3nc(NC(=O)C4CC4)cn3n2)c(F)c1)c1cccn(-c2ccccc2)c1=O | 17 | 9 | 9 | 92.2 | 90.1 | 0 | 0 | 34 | 59 | 0 |
| O=C(NOCC1CC1)c1cc(Br)c(F)c(F)c1Nc1ccc(I)cc1Cl | 0 | 0 | 0 | 0 | 16 | 47 | 0 | 12 | 0 | 0 |
| C[C@@H]1CCN(C(=O)N2CCCC2)C[C@@H]1N(C)c1ncnc2[nH]ccc12 | 16 | 0 | 0 | 22 | 10 | 12 | 0 | 14 | 69 | 0 |
